# Luc counter = Kinase-Glo luciferase inhibition (counter-screen) | AID 1379 | Kinase-Glo luciferase, ATP luminescence, 8 min | 0.28% of 200,000 active | Potency, µM (titrated, usually from 38.3 µM), without a hit: at the top dose activity change, negative = inhibition, hits mostly inhibitors; also: % is scaled to controls: 0 for no effect and ±100 for the full control effect; nearly all actives have a fitted effect of over 60% in size
#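 Light output from Kinase-Glo luciferase with luciferin and 10 uM ATP in 50 mM imidazole pH 7.2, KCl, MgCl2, Tween 20, BSA; compound pin-delivered, 8-min ambient incubation, then luminescence read.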
# ALDH1A1 inh = blocks purified human ALDH1A1 activity; P00352; Purified ALDH1A1, NADH fluorescence, propionaldehyde substrate; 7.3% of 220,000 active; Potency, µM (titrated, usually from 75.3 µM), without a hit: at the top dose activity, negative = inhibition, hits mostly inhibitors; active = well fitted inhibition curve with a large enough effect, not every such curve was filed as active; inconclusive = small, poorly fitted or top-dose-only effect, or another doubt; inactive = no such curve, though single readings can be large or run the other way;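 also: plate controls were no enzyme wells and a reference inhibitor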
# HTT aggregate = reduces HttQ103-GFP aggregates in PC12 cells | PC12 HttQ103-GFP aggregates, Acumen cytometry, 40 h | Potency, µM (highest dose often 46.1 µM), for the others: at the top dose activity change, negative = inhibition, usual class: inhibitors | 1.1% of 220,000 active | AID 1688; also: % is scaled to controls: 0 for no effect and ±100 for the full control effect; nearly all actives have a fitted effect of over 60% in size
#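 Aggregate formation scored by laser-scanning cytometer (488 excitation, 500–530 emission) in lysed PC12 cells expressing Q103-GFP after 100 nM tebufenozide induction; library tested in dose series, with ATPLite reagent added in the multiplex.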
# HTT cytoprotect = cytoprotection in Huntington HTT-Q103 PC12 cell model | PC12 HTT-Q103 induced, cytoprotection, ATP luminescence, 40 h | Potency, µM (highest dose often 56.4 µM), for the others: cytoprotection (ATP increase), usual class: activators | 0.14% of 230,000 active | AID 1471; also: % of control where 0% means no effect; nearly all actives have a fitted effect of over 45% in size
#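 ATP quantification (ATPlite) reports survival of PC12 cells in which tebufenozide, 100 nM final, switches on Htt exon 1 with 103 glutamines linked to GFP; compounds are titrated.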
# HPGD inh = HPGD (human) dehydrogenase inhibition | P15428 | purified HPGD, NADH fluorescence kinetic, PGE2 substrate | Potency, µM, for inactives: top-dose activity change, negative = inhibition, hits mostly inhibitors | 4.3% of 150,000 active | AID 894; active = well fitted inhibition curve with a large enough effect, not every such curve was filed as active; inconclusive = small, poorly fitted or top-dose-only effect, or another doubt; inactive = no such curve, though single readings can be large or run the other way; also: % is scaled to controls: 0 for no effect and ±100 for the full control effect
# Target sequence (P15428 whole entry, looked up): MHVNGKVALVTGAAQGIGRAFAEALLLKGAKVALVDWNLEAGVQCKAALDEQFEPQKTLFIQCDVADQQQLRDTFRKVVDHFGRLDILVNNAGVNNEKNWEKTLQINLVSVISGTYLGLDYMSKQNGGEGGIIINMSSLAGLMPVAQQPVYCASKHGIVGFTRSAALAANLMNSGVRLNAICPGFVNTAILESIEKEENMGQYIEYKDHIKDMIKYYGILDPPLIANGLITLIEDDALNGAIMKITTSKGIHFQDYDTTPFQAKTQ
#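 NADH formation kinetics: reaction with 30 uM PGE2 and 1 mM NAD+ (final), 20 nM enzyme, Tris-HCl pH 8 with Tween 20, after 15 min compound preincubation at room temperature. Fluorescence change, last versus first of five reads.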
# Lamin A splicing = changes lamin A minigene splicing in HeLa cells; 0.01% of 200,000 active; HeLa LMNA splicing GFP/RFP minigene ratio, 48 h; Potency, µM (highest dose often 46.1 µM), for inactives: at the highest dose ratio change, negative = inhibition, hits mostly inhibitors; active = well fitted inhibition curve with a large enough effect in the signal ratio, with a control signal flat, not every such curve was filed as active; inconclusive = small, poorly fitted or top-dose-only effect, or effect the other way, or a change in a side signal; the % refers to the signal ratio; also: % is scaled to controls: 0 for no effect and ±100 for the full control effect
#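 S3 HeLa stable clones carrying a lamin A-EGFP splicing minigene plus DsRed2 were seeded at 600 cells/well in Opti-MEM with 2% FBS, pin-dosed and incubated 48 h at 37°C. Acumen cytometry (488 nm) gave the GFP/RFP total-intensity ratio.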
# Starred values were filed as active, the others as inactive; ? = inconclusive; · = not tested or not shown; [ ] = another dose, or the depositor's remark. Only some compounds are listed: those with a hit (about 9% of all), similar ones and a draw of the others. Unless noted, calls follow the shape of the dose curve; as a rule, active = well fitted curve in the direction sought with a large enough effect; inconclusive = small, poorly fitted or top-dose-only effect, or another doubt; inactive = no such curve, though single readings can be large; an effect the other way counts as inactive or inconclusive. Potency is read from the fitted curve at half-maximal effect.
SMILES,Luc counter,ALDH1A1 inh,HTT aggregate,HTT cytoprotect,HPGD inh,Lamin A splicing
O=C(Cn1nnc(-c2ccccc2F)n1)Nc1ccc(S(=O)(=O)NC2CCCC2)cc1,1.0%,0.3%,-28.8%,-17.8%,7.08µM*,12.0%
Oc1c(Cl)cc(Cl)cc1/C=N/NC(=S)NC1CC2C=CC1C2 (centres undefined),·,?,-5.7%[9.22 µM],5.0%[10 µM],·,?
Cc1cccc(CSCc2nnc(N)s2)c1,-1.6%,?,-10.5%,1.4%[10 µM],28.2µM*,-13.7%
O=C(O)/C=C\C(=O)N1Cc2cc3ccccc3nc2C1,-4.1%[7.66 µM],-9.9%[13.5 µM],·,-1.6%[10 µM],-9.8%,·
CCCc1[nH]n(-c2nc3ccccc3s2)c(=O)c1C=NCCN1CCOCC1,0.4%,?,?,-18.8%[10 µM],-6.8%,4.9%
Cc1nc2ccccc2n1/N=C/c1ccc([N+](=O)[O-])s1,1.0%,?,5.01µM*,2.4%[10 µM],-4.2%,?
Cc1ccc2c(c1)N(CCC(=O)NCc1cccnc1)C(=O)CO2,-6.1%,23.4%,6.6%,-17.4%,-4.1%,9.1%
Cc1oc2c(c1C(=O)Nc1cccc3ccccc13)CCCC2,3.0%,?,-11.5%,1.8%[10 µM],-12.5%,?
O=c1[nH]sc2ccccc12,-0.3%,?,?,?,·,?
COc1ccc2c(c1)c1ccccc1n2C,-3.6%,?,12.6µM*,0.2%[10 µM],?,-8.6%
COC(=O)c1ccc(NC(=O)CN2C(=O)C3C4C=CC(C4)C3C2=O)cc1 (centres undefined),-4.5%,3.1%,14.1%,4.4%[10 µM],20µM*,5.3%
O=C(NC(=S)Nc1ccc(Cc2ccncc2)cc1)c1ccc(F)cc1,-2.3%,20µM*,?,-84.8%,·,2.4%[46 µM]
Cc1ccc(C2CC(c3ccccc3OC(F)F)Nc3ncnn32)cc1 (centres undefined),-3.7%,4.5%,11.7%,-8.0%[1.9 µM],-7.0%,20.4%
Cc1onc(-c2ccccc2)c1C(=O)OCC(=O)c1ccccc1,1.2%,0.5%,-0.9%,-10.9%[10 µM],-10.3%,1.9%
COc1ccc(N2C(=O)CC(NC3CC3)C2=O)cc1 (centres undefined),3.3%,-11.6%,2.6%,14.8%[10 µM],-5.8%,-11.1%
CC(C)(C)c1ccccc1OCCOCCNCc1ccccc1,11.7%,?,17.8µM*,21.4%[10 µM],-3.4%,?
O=C1NCCCc2nc(Oc3ccccc3)sc21,-0.6%,-5.2%,-4.1%,-12.6%,-3.2%,-2.1%
CCn1c(-c2ccccc2)c[nH]c1=S,1.3%,28.2µM*,-6.9%,3.7%,-28.3%,4.7%
C=CCNCCOCCOc1ccc(Cl)cc1C(C)(C)C,-1.5%,?,4.5%,7.3%[10 µM],-12.7%,2.9%
Cc1cccc(OCC(=O)Nc2nnc(-c3ccco3)s2)c1,2.4%,31.6µM*,?,-29.4%,·,-13.4%[46 µM]
COCC(C)n1c(SCC(=O)NNC(=O)c2ccc(F)cc2)nc2ccccc2c1=O (centres undefined),3.4%,7.0%,6.3%,31.4%[10 µM],-4.8%,-11.6%
CCc1nnc(NC(=O)CSc2nnc(-c3ccc(OC)cc3)n2C)s1,1.7%,2.3%,3.5%,16.3%[10 µM],-7.0%,-4.7%
Clc1ccccc1Cn1nnc2c(Nc3ccccc3)ncnc21,-0.6%,25.1µM*,?,-26.5%,-23.0%,?
Clc1ccc(OCc2nn3c(C4CCCCC4)nnc3s2)c(Cl)c1,-2.0%,?,-24.6%,-0.2%[0.074 µM],2.82µM*,?
Cc1ccc(S(=O)(=O)/N=C(/Nc2ccc3[nH]c(=O)[nH]c3c2)c2ccc(F)cc2)cc1,0.3%,8.91µM*,4.7%,29.7%[10 µM],·,?
Cc1ccc2nc(-c3ccccn3)oc2c1,12.6µM*,?,-13.5%,-142.7%,?,5.9%

# From PubChem
